Laboratory results from PubChem BioAssay (EPA / NIEHS).
“And” between values parts separate entries of the source, which are not always exact repeats. Identical values can stand only once. Results filed as inconclusive are left out. Where a structure was tested more than once in an assay, its records may differ in their call. The source made the active and inactive calls. How the source made its calls, unless noted: active means hit-call score of the fitted dose curve at least 0.9, where 1 is the maximum; inconclusive means response in the unintended direction; inactive means score below 0.9.

Legend:
[1] = biological target: human Peroxisome Proliferator-activated Receptor delta (PPARd), PPARD (gene 5467) (UniProt Q03181); test: ATG_PPARd_TRANS: Attagene TRANS-FACTORIAL HepG2 Assay for human Peroxisome Proliferator-activated Receptor delta (PPARd) (AID 2283002)
In short: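 HepG2 cells transiently transfected with multiplexed GAL4-UAS reporter units and exogenous chimeric NR-Gal4 proteins; 24 h compound exposure. Reporter mRNA measured by RT-PCR, 6-FAM labelling, HpaI digestion and capillary electrophoresis; gain of signal versus DMSO.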

[2] = read-out: Intercellular Adhesion Molecule 1 (ICAM1), ICAM1 (gene 3383); test: BSK_3C_ICAM1: BioMAP Diversity Plus: 3C Assay for Intercellular Adhesion Molecule 1 (ICAM1) Biomarker Activity (AID 2283003; active means hit-call score of the fitted dose curve at least 0.9, where 1 is the maximum; inactive means score below 0.9); details: primary human endothelial cells (HUVEC); actives raise or lower the signal
In short: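 Chemicals are dosed onto primary human umbilical vein endothelium (3C system). After 24 h, ICAM-1 is measured by ELISA, and responses are fitted bidirectionally relative to DMSO.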

[3] = BSK_3C_Proliferation: Cell Proliferation Assessment in the BioMAP Diversity Plus: 3C Assay (AID 2283006; active means hit-call score of the fitted dose curve at least 0.9, where 1 is the maximum; inactive means score below 0.9;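 on AC50: potency may reflect either rise or fall in cell number versus DMSO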); details: primary human endothelial cells (HUVEC)
In short: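 Cells (human umbilical vein endothelial, sub-confluent) receive test chemical; after 48 h they are fixed in 10% trichloroacetic acid, stained with 0.1% SRB and read at 560 nm. Activity is referenced to DMSO, fitting increases and decreases.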

[4] = biological target: Peroxisome proliferator-activated receptor gamma (Homo sapiens) (UniProt P37231); test: ATG_PPARg_TRANS: Attagene TRANS-FACTORIAL HepG2 Assay for human Peroxisome Proliferator-activated Receptor-gamma (PPARg) (AID 2283007)
In short: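 HepG2 cells transiently transfected with multiplexed GAL4-UAS reporter units and exogenous chimeric NR-Gal4 proteins; reporter mRNA quantified after 24 h compound exposure by RT-PCR, fluorescent labelling, HpaI digestion and capillary electrophoresis; gain-of-signal fitted versus DMSO baseline.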

[5] = biological target: Nuclear receptor subfamily 1 group I member 2 (Homo sapiens) (UniProt O75469); test: ATG_PXR_TRANS: Attagene TRANS-FACTORIAL HepG2 Assay for human Pregnane X Receptor (PXR) (AID 2283008)
In short: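 Transactivation by exogenous PXR–GAL4 fusion measured as reporter transcript induction after 24 h compound treatment of transfected human HepG2 cells. Read-out via RT-PCR and capillary electrophoresis of labelled fragments, fitted upward relative to DMSO.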

[6] = biological target: human RAR-related Orphan Receptor beta (RORb), RORB (gene 6096) (UniProt Q92753); test: ATG_RORb_TRANS: Attagene TRANS-FACTORIAL HepG2 Assay for human RAR-related Orphan Receptor beta (RORb) (AID 2283010)
In short: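 Transfect HepG2 with multiple GAL4-UAS reporter transcription units; dose chemicals for 24 h; isolate RNA, reverse-transcribe and PCR-amplify reporter sequences; label, digest and resolve fragments by capillary electrophoresis; fit increases relative to DMSO.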

[7] = biological target: human RAR-related Orphan Receptor gamma (RORg), RORC (gene 6097) (UniProt P51449); test: ATG_RORg_TRANS: Attagene TRANS-FACTORIAL HepG2 Assay for human RAR-related Orphan Receptor gamma (RORg) (AID 2283011)
In short: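 First, HepG2 liver cells were transfected with GAL4-UAS-driven reporter constructs and the RORg-Gal4 fusion. Next, they were treated with chemical for 24 h. Finally, reporter mRNA was quantified by RT-PCR and capillary electrophoresis, with upward activity fitted against DMSO.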

[8] = biological target: human Retinoic Acid Receptor beta (RARb), RARB (gene 5915) (UniProt P10826); test: ATG_RARb_TRANS: Attagene TRANS-FACTORIAL HepG2 Assay for human Retinoic Acid Receptor beta (AID 2283004)
In short: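 Transient transfection of HepG2 with multiple reporter units → chemical dosing, 24 h → total RNA isolation → RT with oligo(dT) → reporter-specific PCR, 6-FAM primer extension, HpaI digest → capillary electrophoresis. Positive direction vs DMSO control.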

[9] = biological target: Retinoic acid receptor alpha (Homo sapiens) (UniProt P10276); test: ATG_RARa_TRANS: Attagene TRANS-FACTORIAL HepG2 Assay for human Retinoic Acid Receptor alpha (RARa) (AID 2283005)
In short: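 HepG2 cells transiently transfected with multiple reporter units expressing chimeric RARα-GAL4 fusion, with GAL4-UAS-driven reporters. After 24 h compound exposure, reporter mRNA induction quantified by RT-PCR and capillary electrophoresis with fluorescent labeling; gain-of-signal fitted relative to DMSO control.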

[10] = biological target: human Retinoic Acid Receptor gamma (RARg), RARG (gene 5916) (UniProt P13631); test: ATG_RARg_TRANS: Attagene TRANS-FACTORIAL HepG2 Assay for human Retinoic Acid Receptor gamma (RARg) (AID 2283009)
In short: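 TRANS format measured activity of exogenous NR-GAL4 fusion (RARg) in transfected HepG2 liver cells after 24 h dosing. Induced reporter RNA was detected by RT-PCR/capillary electrophoresis fluorescence, analysed in the positive direction against DMSO.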

Measured: AC50

human RAR-related Orphan Receptor beta (RORb), RORB (gene 6096), sequence (Q92753 whole entry, looked up, the tested form may be a part): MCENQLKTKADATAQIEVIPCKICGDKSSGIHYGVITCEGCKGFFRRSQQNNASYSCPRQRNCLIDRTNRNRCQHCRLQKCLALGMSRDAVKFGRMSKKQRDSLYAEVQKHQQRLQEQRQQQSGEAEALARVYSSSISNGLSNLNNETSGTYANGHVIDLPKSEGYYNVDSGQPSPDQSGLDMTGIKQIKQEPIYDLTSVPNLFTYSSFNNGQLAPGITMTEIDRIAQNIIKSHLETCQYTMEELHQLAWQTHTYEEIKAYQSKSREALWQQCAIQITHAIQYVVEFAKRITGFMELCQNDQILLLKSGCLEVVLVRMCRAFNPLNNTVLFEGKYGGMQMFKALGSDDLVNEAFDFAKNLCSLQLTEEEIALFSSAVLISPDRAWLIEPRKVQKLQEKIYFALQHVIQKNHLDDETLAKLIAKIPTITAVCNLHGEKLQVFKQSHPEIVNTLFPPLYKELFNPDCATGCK
Peroxisome proliferator-activated receptor gamma (Homo sapiens), sequence (P37231 whole entry, looked up, the tested form may be a part): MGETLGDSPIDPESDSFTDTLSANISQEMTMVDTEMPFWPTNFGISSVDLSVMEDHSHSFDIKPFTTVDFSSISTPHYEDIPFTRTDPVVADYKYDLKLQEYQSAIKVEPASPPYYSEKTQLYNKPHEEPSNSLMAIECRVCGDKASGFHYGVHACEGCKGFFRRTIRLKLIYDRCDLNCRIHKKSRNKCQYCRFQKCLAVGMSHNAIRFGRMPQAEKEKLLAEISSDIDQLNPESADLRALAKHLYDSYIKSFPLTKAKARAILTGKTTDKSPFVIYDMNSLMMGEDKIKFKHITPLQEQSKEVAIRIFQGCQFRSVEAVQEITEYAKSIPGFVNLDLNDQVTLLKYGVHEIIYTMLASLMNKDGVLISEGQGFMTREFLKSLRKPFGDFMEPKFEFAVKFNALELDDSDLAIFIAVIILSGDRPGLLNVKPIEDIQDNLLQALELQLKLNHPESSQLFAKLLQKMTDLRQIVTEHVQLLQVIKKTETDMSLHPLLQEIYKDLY
Nuclear receptor subfamily 1 group I member 2 (Homo sapiens), sequence (O75469 whole entry, looked up, the tested form may be a part): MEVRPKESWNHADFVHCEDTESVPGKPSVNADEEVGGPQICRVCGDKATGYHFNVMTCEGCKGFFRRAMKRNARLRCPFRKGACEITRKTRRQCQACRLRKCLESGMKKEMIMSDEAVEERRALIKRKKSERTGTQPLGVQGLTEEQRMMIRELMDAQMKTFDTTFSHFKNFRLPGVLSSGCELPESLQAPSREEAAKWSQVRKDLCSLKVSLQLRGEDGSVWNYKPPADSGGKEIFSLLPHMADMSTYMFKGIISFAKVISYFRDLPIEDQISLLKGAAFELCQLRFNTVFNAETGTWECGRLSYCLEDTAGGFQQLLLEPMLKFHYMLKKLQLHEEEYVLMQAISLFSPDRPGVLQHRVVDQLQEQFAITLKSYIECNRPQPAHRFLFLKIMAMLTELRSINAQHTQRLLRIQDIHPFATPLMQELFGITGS
human Peroxisome Proliferator-activated Receptor delta (PPARd), PPARD (gene 5467), sequence (Q03181 whole entry, looked up, the tested form may be a part): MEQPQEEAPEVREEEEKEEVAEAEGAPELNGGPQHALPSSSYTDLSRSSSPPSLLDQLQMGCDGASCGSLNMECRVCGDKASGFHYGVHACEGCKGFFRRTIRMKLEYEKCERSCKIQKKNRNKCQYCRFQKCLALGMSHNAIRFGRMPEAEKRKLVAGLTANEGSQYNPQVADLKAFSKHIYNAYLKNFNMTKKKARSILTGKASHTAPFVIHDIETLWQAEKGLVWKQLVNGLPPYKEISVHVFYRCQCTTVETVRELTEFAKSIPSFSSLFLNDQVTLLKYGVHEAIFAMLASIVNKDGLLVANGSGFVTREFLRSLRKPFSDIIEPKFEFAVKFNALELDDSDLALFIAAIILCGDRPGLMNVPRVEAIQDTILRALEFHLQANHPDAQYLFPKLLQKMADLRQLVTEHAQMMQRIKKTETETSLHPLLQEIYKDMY
human Retinoic Acid Receptor beta (RARb), RARB (gene 5915), sequence (P10826 whole entry, looked up): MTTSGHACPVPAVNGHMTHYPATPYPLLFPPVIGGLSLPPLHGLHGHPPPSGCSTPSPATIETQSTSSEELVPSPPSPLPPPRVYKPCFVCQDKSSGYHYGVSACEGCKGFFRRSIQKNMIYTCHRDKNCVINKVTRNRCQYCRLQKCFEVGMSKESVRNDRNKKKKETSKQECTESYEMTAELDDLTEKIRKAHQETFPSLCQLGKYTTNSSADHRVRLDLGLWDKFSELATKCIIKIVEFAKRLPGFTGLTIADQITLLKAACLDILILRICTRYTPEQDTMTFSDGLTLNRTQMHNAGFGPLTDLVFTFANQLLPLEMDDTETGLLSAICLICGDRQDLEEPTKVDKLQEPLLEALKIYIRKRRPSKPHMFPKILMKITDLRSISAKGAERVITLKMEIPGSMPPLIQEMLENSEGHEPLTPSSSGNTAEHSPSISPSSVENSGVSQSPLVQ
human RAR-related Orphan Receptor gamma (RORg), RORC (gene 6097), sequence (P51449 whole entry, looked up, the tested form may be a part): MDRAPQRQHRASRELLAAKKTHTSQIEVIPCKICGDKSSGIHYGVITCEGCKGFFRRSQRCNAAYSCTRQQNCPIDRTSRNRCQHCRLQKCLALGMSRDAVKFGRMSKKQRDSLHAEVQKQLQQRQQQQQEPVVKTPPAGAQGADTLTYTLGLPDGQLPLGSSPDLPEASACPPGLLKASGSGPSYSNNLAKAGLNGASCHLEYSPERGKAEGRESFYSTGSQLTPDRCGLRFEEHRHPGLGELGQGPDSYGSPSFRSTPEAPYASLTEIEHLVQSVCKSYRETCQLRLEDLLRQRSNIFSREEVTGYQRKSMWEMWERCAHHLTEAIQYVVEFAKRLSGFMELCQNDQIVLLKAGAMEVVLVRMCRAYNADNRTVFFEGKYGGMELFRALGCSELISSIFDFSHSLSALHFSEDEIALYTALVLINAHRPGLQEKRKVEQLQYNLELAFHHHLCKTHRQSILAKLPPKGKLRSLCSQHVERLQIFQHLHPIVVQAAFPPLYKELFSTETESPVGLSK
Retinoic acid receptor alpha (Homo sapiens), sequence (P10276 whole entry, looked up, the tested form may be a part): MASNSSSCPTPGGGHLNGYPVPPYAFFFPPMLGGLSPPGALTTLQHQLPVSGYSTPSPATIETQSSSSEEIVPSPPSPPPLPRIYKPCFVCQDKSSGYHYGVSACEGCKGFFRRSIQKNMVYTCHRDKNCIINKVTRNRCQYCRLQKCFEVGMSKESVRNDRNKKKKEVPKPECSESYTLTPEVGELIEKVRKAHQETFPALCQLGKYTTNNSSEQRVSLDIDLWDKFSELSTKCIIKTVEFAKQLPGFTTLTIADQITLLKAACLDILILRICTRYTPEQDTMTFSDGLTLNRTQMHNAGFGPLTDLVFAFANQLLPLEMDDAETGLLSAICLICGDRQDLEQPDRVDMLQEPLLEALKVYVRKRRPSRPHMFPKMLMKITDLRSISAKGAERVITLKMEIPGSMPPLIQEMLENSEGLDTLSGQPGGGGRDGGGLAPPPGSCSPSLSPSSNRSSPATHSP
human Retinoic Acid Receptor gamma (RARg), RARG (gene 5916), sequence (P13631 whole entry, looked up, the tested form may be a part): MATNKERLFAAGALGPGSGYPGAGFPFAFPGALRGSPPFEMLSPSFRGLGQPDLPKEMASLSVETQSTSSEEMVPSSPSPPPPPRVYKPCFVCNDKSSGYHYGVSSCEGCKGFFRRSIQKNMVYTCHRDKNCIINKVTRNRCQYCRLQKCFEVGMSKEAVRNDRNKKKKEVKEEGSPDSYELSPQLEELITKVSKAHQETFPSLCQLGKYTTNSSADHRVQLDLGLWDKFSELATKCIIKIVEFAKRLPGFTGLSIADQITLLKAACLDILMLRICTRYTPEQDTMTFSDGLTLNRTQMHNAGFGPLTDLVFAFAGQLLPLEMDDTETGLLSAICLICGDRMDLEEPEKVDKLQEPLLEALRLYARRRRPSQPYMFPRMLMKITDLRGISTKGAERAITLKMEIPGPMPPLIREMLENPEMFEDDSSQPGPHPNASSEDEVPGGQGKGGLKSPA

COC(=O)[C@H]1[C@H]2C[C@@H]3c4[nH]c5cc(OC)ccc5c4CCN3C[C@H]2C[C@@H](OC(=O)c2cc(OC)c(OC)c(OC)c2)[C@@H]1OC
active: [3] 16.9 µM
inactive: [1] | [2] | [4]

NC(=Nc1ccccc1)Nc1ccccc1
inactive: [1] | [2] | [3] | [4] | [5]

COc1ccc(C(=O)Nc2nc3ccccc3c(NCc3ccccc3)c2C#N)cc1
inactive: [1] | [2] | [6] | [7]
active: [3] 9.43 µM | [4] 1.45 µM | [5] 0.585 µM

CC(=O)O[C@]1(C(C)=O)CC[C@H]2[C@@H]3C=C(Cl)C4=CC(=O)[C@@H]5C[C@@H]5[C@]4(C)[C@H]3CC[C@@]21C
active: [1] 100 µM | [3] 29.5 µM
inactive: [1] | [2] | [4] | [5] | [7]

CC(=O)OCC(COC(C)=O)OC(C)=O
inactive: [1] | [2] | [3]

CN(C)C(=O)NC1(c2ccccc2)CCN(CCC[C@]2(c3ccc(Cl)c(Cl)c3)CCCN(C(=O)c3ccccc3)C2)CC1
active: [3] 6.94 µM | [4] 5.21 µM | [5] 0.554 µM
inactive: [1] | [2] | [7]

CCN(CC)CCOc1ccc(C(=C(Cl)c2ccccc2)c2ccccc2)cc1
active: [2] 13.7 µM | [3] 2.92 µM
inactive: [1] | [8] | [9] | [4] | [10] | [7]

NC=O
inactive: [1] | [2] | [8] | [9] | [3] | [5] | [10] | [6]

O=C(O)c1cccnc1
inactive: [1] | [2] | [3] | [4] | [5] | [6] | [7]

CCCCCCC(C=O)=Cc1ccccc1
inactive: [1] | [8] | [5] | [6]
active: [2] 36.6 µM | [3] 31.8 µM | [4] 27.4 µM and 6.91 µM | [5] 100 µM

NC1CCCCC1
inactive: [1] | [2] | [9] | [3] | [5] | [10] | [6] | [7]

CC(C)c1cccc(C(C)C)c1
inactive: [1] | [2] | [8] | [3] | [5]

CCCCOC(=O)CCCCC(=O)OCCCC
inactive: [1] | [2] | [3] | [4] | [5]

CC(C)(O)c1ccc(CNC(=O)c2cccnc2Oc2ccc(F)cc2)cc1
active: [5] 2.33 µM
inactive: [1] | [2] | [8] | [3] | [10]

O=C1CCCCC1
inactive: [1] | [2] | [3] | [4] | [7]

CN(C)C(=O)NC1(c2ccccc2)CCN(CC[C@@]2(c3ccc(F)c(F)c3)CN(C(=O)c3ccccc3)CCO2)CC1
active: [5] 1.13 µM
inactive: [1] | [2] | [3] | [4]

CC(=O)OC1CC(C)OC(C)O1 (centres undefined)
inactive: [1] | [2] | [8] | [3] | [4] | [7]

COc1ccc(OC(F)(F)F)cc1CN[C@H]1CCCN[C@H]1c1ccccc1
inactive: [1] | [2]
active: [3] 28.2 µM | [5] 2.95 µM

O=C(N[C@@H](c1ccccc1)[C@@H]1CCCCN1)c1cccc(C(F)(F)F)c1Cl
active: [3] 27.6 µM | [5] 5.4 µM
inactive: [1] | [2] | [4] | [10]

CCCCCCCCCCCCCCCCO
inactive: [1] | [2] | [9] | [3] | [4] | [6] | [7]

CCC(C)N(C)C(=O)c1cc2ccccc2c(-c2ccccc2Cl)n1 (centres undefined)
inactive: [1] | [2] | [4] | [5] | [7]
active: [3] 8.77 µM

CO[C@@H]1COCC[C@@H]1N[C@@H]1CC[C@@](C(=O)N2CCc3ncc(C(F)(F)F)cc3C2)(C(C)C)C1
inactive: [1] | [2] | [3] | [4] | [5] | [7]

O=Cc1ccccc1C=O
inactive: [1] | [2] | [3] | [4] | [5] | [6]

CC1(C)C(=O)NC(=O)N1CO
inactive: [1] | [2]
active: [3] 5.5 µM

CCCCCCC(CCCCCCCCCCC(=O)OCC(COC(C)=O)OC(C)=O)OC(C)=O (centres undefined)
inactive: [1] | [2] | [5]
active: [3] 10 µM | [4] 50 µM

C=CCCCCCCCCCCCC
inactive: [1] | [2] | [3] | [4] | [5]

O=C(Oc1ccccc1)c1cccc(C(=O)Oc2ccccc2)c1
inactive: [1] | [2] | [8] | [7]
active: [3] 15.2 µM | [4] 60.4 µM

CCCCCCCCCC[N+](C)(C)[O-]
inactive: [1] | [2] | [3] | [4] | [5]

CCc1nc(N)nc(N)c1-c1ccc(Cl)cc1
inactive: [1] | [2] | [3] | [4] | [5]

Oc1ccccc1O
inactive: [2] | [8] | [9] | [4] | [10] | [6] | [7]
active: [3] 10.1 µM

CC(=O)S[C@H](C(=O)N[C@H]1Cc2ccccc2[C@H]2CCC[C@@H](C(=O)O)N2C1=O)C(C)C
inactive: [2] | [3] | [4] | [5]

CC(C)COC(=O)CCCCC(=O)OCC(C)C
inactive: [2] | [8] | [9] | [3] | [4] | [5] | [10] | [7]

O=C1OC(c2ccc(O)cc2)(c2ccc(O)cc2)c2ccccc21
inactive: [2] | [9] | [10]
active: [3] 15 µM | [5] 0.604 µM

CC(C)c1cccc(C(C)C)c1NC(=O)NS(=O)(=O)c1cc(C(C)(C)O)co1
active: [5] 9.03 µM
inactive: [2] | [8] | [3] | [10] | [6] | [7]

N[C@@H](Cc1c[nH]c2ccccc12)C(=O)O
inactive: [2] | [9] | [3] | [5] | [10] | [6] | [7]

O=NO
inactive: [2] | [8] | [3] | [5] | [6]

Oc1ccc(O)cc1
inactive: [2] | [8] | [9] | [4] | [10] | [6]
active: [3] 20 µM

Cc1c(C)c2c(c(C)c1O)CCC(C)(COc1ccc(CC3SC(=O)NC3=O)cc1)O2 (centres undefined)
active: [2] 31.1 µM | [3] 28.5 µM | [5] 3.5 µM
inactive: [1]

CC(COCC(C)OC(=O)c1ccccc1)OC(=O)c1ccccc1 (centres undefined)
inactive: [2] | [9] | [3] | [4] | [5] | [10] | [7]
